Data reported in PubChem BioAssay (EPA / NIEHS).
Where “and” joins values, the source holds several entries; their conditions need not be identical. Identical values can stand only once. Calls of active or inactive are those of the source. How the source made its calls: active means hit-call score of the fitted dose curve at least 0.9, where 1 is the maximum; inactive means score below 0.9.

Key:
[1] = biological target: Nuclear respiratory factor 1 (Homo sapiens) (UniProt Q16656); assay: ATG_NRF1_CIS: Attagene CIS-FACTORIAL HepG2 Assay for human Nuclear Respiratory Factor 1 (NRF1) Orphan Gene (AID 2282987); details: HepG2 NRF1 cis-element reporter, Attagene multiplex; actives raise or lower the signal
Sequence of Nuclear respiratory factor 1 (Homo sapiens) (Q16656 whole entry, looked up): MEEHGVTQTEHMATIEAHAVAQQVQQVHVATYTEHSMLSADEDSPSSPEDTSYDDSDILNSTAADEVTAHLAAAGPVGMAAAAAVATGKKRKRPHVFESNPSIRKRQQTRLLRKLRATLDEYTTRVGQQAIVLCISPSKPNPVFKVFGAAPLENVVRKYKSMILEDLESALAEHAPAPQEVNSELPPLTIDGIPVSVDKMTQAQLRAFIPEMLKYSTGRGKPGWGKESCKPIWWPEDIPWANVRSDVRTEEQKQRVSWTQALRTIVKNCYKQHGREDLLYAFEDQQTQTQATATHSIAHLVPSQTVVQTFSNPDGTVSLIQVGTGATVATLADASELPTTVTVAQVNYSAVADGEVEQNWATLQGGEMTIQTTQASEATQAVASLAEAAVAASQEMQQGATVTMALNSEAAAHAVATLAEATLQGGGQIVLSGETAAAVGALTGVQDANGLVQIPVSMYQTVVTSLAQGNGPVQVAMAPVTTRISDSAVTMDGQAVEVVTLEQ
How it was run: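 Using DMSO as baseline, gain- or loss-of-signal was fitted for reporter mRNA levels in HepG2 cells transiently transfected with cis-regulated reporter units. Samples were taken 24 h after dosing and read by RT-PCR with capillary electrophoresis.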

[2] = ATG_NFI_CIS: Attagene CIS-FACTORIAL HepG2 Assay for human Nuclear Factor I (NFI) (AID 2282989); details: HepG2 cis-regulatory reporter, NFI response element transcription; actives raise or lower the signal
How it was run: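 Endogenous TF activity in HepG2 cells transiently transfected with cis-element-driven multiplexed reporter units, read 24 h after dosing. Reporter mRNA quantified by RT-PCR, 6-FAM labelling, HpaI digestion and capillary electrophoresis; bidirectional fit versus DMSO.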

[3] = biological target: Myc proto-oncogene protein (Homo sapiens) (UniProt P01106); assay: ATG_Myc_CIS: Attagene CIS-FACTORIAL HepG2 Assay for human Myelocytomatosis (Myc) Proto-Oncogene Transcription Factor (AID 2282990); details: HepG2, Attagene cis-reporter transcription factor activity; actives raise or lower the signal
Sequence of Myc proto-oncogene protein (Homo sapiens) (P01106 whole entry, looked up): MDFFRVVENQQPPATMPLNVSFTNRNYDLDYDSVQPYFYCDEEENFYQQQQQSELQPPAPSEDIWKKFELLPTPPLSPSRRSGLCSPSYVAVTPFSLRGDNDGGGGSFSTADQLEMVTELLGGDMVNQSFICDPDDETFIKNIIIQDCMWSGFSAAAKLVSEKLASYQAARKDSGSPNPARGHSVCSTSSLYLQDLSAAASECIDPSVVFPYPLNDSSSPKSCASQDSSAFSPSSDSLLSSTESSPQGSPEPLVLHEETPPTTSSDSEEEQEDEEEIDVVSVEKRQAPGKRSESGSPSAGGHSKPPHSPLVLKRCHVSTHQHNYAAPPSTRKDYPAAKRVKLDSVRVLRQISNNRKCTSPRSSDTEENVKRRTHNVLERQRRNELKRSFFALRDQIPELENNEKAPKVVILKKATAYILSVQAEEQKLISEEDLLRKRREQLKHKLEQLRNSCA
How it was run: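 DMSO-normalised, bidirectionally fitted reporter mRNA signal. HepG2 cells transfected with cis reporter constructs, treated 24 h; transcripts detected by RT-PCR, 6-FAM primer extension and CE.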

[4] = ATG_NF_kB_CIS: Attagene CIS-FACTORIAL HepG2 Assay for human Nuclear Factor Kappa B (NF-kB) (AID 2282991); details: HepG2 Attagene cis-factorial NF-kB reporter mRNA; actives raise or lower the signal
How it was run: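 Endpoint from a 52-component multiplexed HepG2 reporter panel: cis-regulated transcription units transiently transfected, 24 h dosing, reporter mRNA quantified by RT-PCR and capillary electrophoresis, scored as increase or decrease against DMSO.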

[5] = ATG_NRF2_ARE_CIS: Attagene CIS-FACTORIAL HepG2 Assay for human Nuclear Factor Erythroid 2 Related Factor 2 (NFR2) response to Antioxidant Response Elements (ARE) (AID 2282992); details: HepG2 Attagene ARE/NRF2 reporter, transcription factor activity; actives raise or lower the signal;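 on AC50: reporter mRNA level measured by RT-PCR and capillary electrophoresis fluorescence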
How it was run: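 Fluorescence intensity of reporter-specific cDNA fragments, separated by capillary electrophoresis, reflects mRNA induction in transfected HepG2 cells at 24 h. Activity is fitted bidirectionally, DMSO serving as baseline.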

[6] = ATG_Oct_MLP_CIS: Attagene CIS-FACTORIAL HepG2 Assay for human Octamer-Binding Transcription Factor (Oct) (AID 2282993); details: HepG2 Attagene cis-factorial Oct reporter, mRNA; actives raise or lower the signal
How it was run: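 HepG2 cells transiently transfected with cis-element-driven reporter transcription units (endogenous TF activity); 24 h compound exposure. Reporter mRNA quantified by RT-PCR, 6-FAM labelling, HpaI digestion and capillary electrophoresis; bidirectional fit versus DMSO baseline.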

[7] = biological target: Cellular tumor antigen p53 (Homo sapiens) (UniProt P04637); assay: ATG_p53_CIS: Attagene CIS-FACTORIAL HepG2 Assay for human p53 Transcription Factor (AID 2282994); details: HepG2 p53 cis-element reporter, Attagene mRNA; actives raise or lower the signal
Sequence of Cellular tumor antigen p53 (Homo sapiens) (P04637 whole entry, looked up): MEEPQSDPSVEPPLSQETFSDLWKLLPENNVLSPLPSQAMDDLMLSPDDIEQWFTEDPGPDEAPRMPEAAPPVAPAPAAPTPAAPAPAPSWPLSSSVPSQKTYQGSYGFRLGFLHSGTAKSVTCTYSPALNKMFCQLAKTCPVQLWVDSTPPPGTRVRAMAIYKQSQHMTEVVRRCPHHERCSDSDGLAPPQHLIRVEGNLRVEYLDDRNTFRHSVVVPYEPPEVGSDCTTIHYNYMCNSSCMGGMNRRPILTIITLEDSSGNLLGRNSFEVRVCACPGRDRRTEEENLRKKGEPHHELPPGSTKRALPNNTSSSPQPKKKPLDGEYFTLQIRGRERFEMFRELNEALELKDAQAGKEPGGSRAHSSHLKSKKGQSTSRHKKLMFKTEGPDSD
How it was run: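 Transiently transfected HepG2 (multiple cis reporter transcription units); exposure 24 h; reporter RNA via RT-PCR, 6-FAM extension, 2 h HpaI digest at 37 C, CE detection; DMSO baseline.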

[8] = BSK_3C_TissueFactor: BioMAP Diversity Plus: 3C Assay for Tissue Factor Biomarker Activity (AID 2282997); details: BioMAP 3C HUVEC, tissue factor biomarker readout; actives raise or lower the signal
How it was run: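 Tissue Factor measured by ELISA, 24 h after treatment of primary HUVEC in the BioMAP 3C setting.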

[9] = BSK_3C_uPAR: BioMAP Diversity Plus: 3C Assay for Urokinase-type plasminogen activator receptor (uPAR) Biomarker Activity (AID 2282998); details: BioMAP 3C HUVEC, uPAR biomarker ELISA; actives raise or lower the signal
How it was run: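 Primary human umbilical vein endothelial cells, 3C system; surface uPAR measured by ELISA 24 h after dosing. Cytotoxicity via SRB total protein in parallel cultures; bidirectional fit against DMSO.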

[10] = BSK_3C_VCAM1: BioMAP Diversity Plus: 3C Assay for Vascular cell adhesion molecule 1 (VCAM1) Biomarker Activity (AID 2282999); details: BioMAP 3C HUVEC, VCAM1 ELISA, cytokine-stimulated; actives raise or lower the signal
How it was run: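 Vascular primary endothelium (human umbilical vein) was exposed to chemicals and assayed 24 h later. VCAM-1 levels came from ELISA, with DMSO serving as baseline for bidirectional fitting.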

SMILES	outcome [1]	outcome [2]	outcome [3]	outcome [4]	outcome [5]	outcome [6]	outcome [7]	outcome [8]	outcome [9]	outcome [10]	AC50 [5]	AC50 [8]	AC50 [9]	AC50 [10]	AC50 [1]	AC50 [6]	AC50 [7]
CCOC(=O)CC(=O)C(F)(F)C(F)(F)F	inactive	inactive	inactive	inactive	inactive	inactive	inactive	inactive	inactive	inactive	–	–	–	–	–	–	–
CN(N=O)C(=O)N[C@@H]1[C@@H](O)[C@H](O)[C@@H](CO)O[C@@H]1O	inactive	inactive	inactive	–	inactive	inactive	inactive	–	–	–	–	–	–	–	–	–	–
C[C@]12CC[C@H]3C(=CCc4cc(O)ccc43)[C@@H]1CCC2=O	inactive	inactive	inactive	–	inactive	inactive	inactive	inactive	inactive	inactive	–	–	–	–	–	–	–
CCN(CC)c1ccc(C=O)cc1	inactive	inactive	inactive	inactive	inactive	inactive	–	inactive	inactive	inactive	–	–	–	–	–	–	–
Cc1ccc([N+](=O)[O-])c(C)c1	inactive	inactive	inactive	–	inactive	inactive	–	–	–	–	–	–	–	–	–	–	–
COC(F)(C(F)F)C(F)(F)F (stereo not given)	inactive	inactive	inactive	inactive	inactive	inactive	–	inactive	inactive	inactive	–	–	–	–	–	–	–
OCC(O)CC(F)(F)C(F)(F)C(F)(F)C(F)(F)F (stereo not given)	inactive	inactive	inactive	inactive	inactive	inactive	inactive	inactive	inactive	inactive	–	–	–	–	–	–	–
O=C(F)C1(F)C(F)(F)C(F)(F)C(F)(F)C(F)(F)C1(F)F	inactive	inactive	inactive	inactive	inactive	inactive	–	inactive	inactive	inactive	–	–	–	–	–	–	–
O=C1c2c(O)ccc(Nc3ccc(CCO)cc3)c2C(=O)c2c([N+](=O)[O-])ccc(O)c21	inactive	inactive	inactive	–	–	inactive	inactive	–	–	–	6.59 µM (active)	0.7 µM (active)	4.7 µM (active)	23.2 µM (active)	–	–	–
FC(F)(F)C(F)(F)C(F)(F)CC1CO1 (stereo not given)	inactive	inactive	inactive	inactive	inactive	inactive	–	inactive	inactive	inactive	–	–	–	–	–	–	–
NC(=O)C(F)(F)C(F)(F)C(F)(F)F	inactive	inactive	inactive	inactive	inactive	inactive	inactive	inactive	inactive	inactive	–	–	–	–	–	–	–
CNS(=O)(=O)C(F)(F)C(F)(F)C(F)(F)C(F)(F)C(F)(F)C(F)(F)C(F)(F)C(F)(F)F	inactive	inactive	inactive	inactive	inactive	inactive	inactive	inactive	inactive	inactive	–	–	–	–	–	–	–
Brc1nc2ccccc2s1	inactive	inactive	inactive	–	–	inactive	inactive	inactive	inactive	inactive	23.6 µM (active)	–	–	–	–	–	–
NC(=O)C(F)(F)C(F)(F)C(F)(F)C(F)(F)C(N)=O	inactive	inactive	inactive	inactive	inactive	inactive	inactive	inactive	inactive	inactive	–	–	–	–	–	–	–
O=C(O)C(F)(F)C(F)(F)C(F)(F)C(=O)O	inactive	inactive	inactive	inactive	inactive	inactive	inactive	inactive	inactive	inactive	–	–	–	–	–	–	–
CO[Si](C)(CCC(F)(F)C(F)(F)C(F)(F)C(F)(F)C(F)(F)C(F)(F)F)OC	inactive	inactive	inactive	inactive	inactive	inactive	–	inactive	inactive	inactive	–	–	–	–	–	–	–
CCN=C1C=CC(=C(c2ccc(N(CC)CC)cc2)c2ccc(N(CC)CC)cc2)c2ccccc21	–	inactive	inactive	inactive	–	–	–	–	–	–	0.0811 µM (active)	1.96 µM (active) and 1.79 µM (active)	3.95 µM (active) and 1.39 µM (active)	2.64 µM (active) and 2.81 µM (active)	1.04 µM (active)	0.566 µM (active)	0.917 µM (active)
Cc1cc(C)c(O)c(C(C)(C)C)c1	inactive	inactive	inactive	inactive	–	inactive	inactive	–	–	–	52.2 µM (active)	26.9 µM (active)	29.2 µM (active)	31.6 µM (active)	–	–	–
O=C(O)C(F)(F)C(F)(F)C(F)(F)OC(F)(F)F	inactive	inactive	inactive	inactive	inactive	inactive	–	inactive	inactive	inactive	–	–	–	–	–	–	–
CN(C(=O)C(F)(F)C(F)(F)C(F)(F)F)[Si](C)(C)C	inactive	inactive	inactive	inactive	inactive	inactive	inactive	inactive	inactive	inactive	–	–	–	–	–	–	–
NCC(F)(F)C(F)(F)C(F)(F)C(F)(F)C(F)(F)C(F)(F)C(F)(F)C(F)(F)F	inactive	inactive	inactive	inactive	inactive	inactive	inactive	inactive	inactive	inactive	–	–	–	–	–	–	–
O=C=NCc1cccc(CN=C=O)c1	inactive	inactive	inactive	inactive	inactive	inactive	–	inactive	inactive	inactive	–	–	–	–	–	–	–
C[Si](Cl)(Cl)CCC(F)(F)C(F)(F)C(F)(F)C(F)(F)C(F)(F)C(F)(F)F	inactive	inactive	inactive	inactive	inactive	inactive	inactive	inactive	inactive	inactive	–	–	–	–	–	–	–
CC(C)(C)c1cc(CCC(=O)NCCCCCCNC(=O)CCc2cc(C(C)(C)C)c(O)c(C(C)(C)C)c2)cc(C(C)(C)C)c1O	inactive	inactive	inactive	inactive	inactive	inactive	inactive	inactive	inactive	inactive	–	–	–	–	–	–	–
O=S(=O)(O)c1ccc(Cl)cc1	inactive	inactive	inactive	–	inactive	inactive	inactive	–	–	–	–	–	–	–	–	–	–
Cc1cc(O)c(C(C)(C)C)cc1C(C)(C)C	inactive	inactive	inactive	inactive	–	inactive	inactive	–	–	–	11.1 µM (active)	3.4 µM (active)	3.82 µM (active)	4.42 µM (active)	–	–	–
O=C(c1ccccc1)c1ccc(O)cc1O	inactive	inactive	inactive	inactive	–	inactive	–	inactive	inactive	inactive	66.8 µM (active)	–	–	–	–	–	–
O=C(Cl)C(F)(F)C(F)(F)C(F)(F)C(F)(F)C(F)(F)C(F)(F)C(F)(F)F	inactive	inactive	inactive	inactive	–	inactive	inactive	inactive	inactive	inactive	49 µM (active)	–	–	–	–	–	–
O=S(=O)(Cl)C(F)(F)C(F)(F)C(F)(F)C(F)(F)C(F)(F)C(F)(F)C(F)(F)C(F)(F)F	inactive	inactive	inactive	inactive	–	inactive	–	inactive	–	inactive	70.3 µM (active)	–	45.8 µM (active) and 47.4 µM (active)	–	–	–	–
